Molecules are shown by their SMILES. Results filed as inconclusive are left out. A number with no mark means an inactive call. Active and inactive are the calls of the source. Calls follow the shape of the dose curve; as a rule, active = well fitted cell-killing curve with a large enough effect; inconclusive = small, poorly fitted or top-dose-only effect, or effect the other way; inactive = no such curve, though single readings can be large or run the other way.

The record followed here is PubChem BioAssay (NCATS).
Potency is read from the fitted curve at half-maximal effect.

The nature of the first experiment: Quantitative High-Throughput drug screen in 47 multiple myeloma cell lines against the NCATS MIPE library collection: UTMC2_PLB cell viability assay (AID 1919868). Also: nearly all actives have a fitted effect of over 55% in size.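 As to viability (% of DMSO control): 100% = DMSO-only wells and 0% = media-only wells without cells.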 The settings on record: CellTiter-Glo ATP luminescence, 48 h; series mostly up to 45.8 µM; viability (% of DMSO control): at the top concentration. In a few lines:
(§1)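 Inhibition of viability over 48 h was scored by ATP content (CellTiter-Glo) in 500-cell wells. Zero and full viability were defined by media-only and DMSO-only wells.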
(In ATP-based viability assays light output follows the ATP content of the culture.)
Take `CN(C)CCOC(c1ccccc1)c1ccccc1`: the Potency was 10.5 µM (active).
Consider `O=C1Cc2cc(CCN3CCN(c4nsc5ccccc45)CC3)c(Cl)cc2N1`, for which the Potency is 20.9 µM (active).
Regarding `CCc1cccc2c3c([nH]c12)C(CC)(CC(=O)O)OCC3` (stereo unspecified), the “viability (% of DMSO control)” value was 186%.
Consider `CN1CCN(CCCN2c3ccccc3Sc3ccc(Cl)cc32)CC1`, for which the Potency was 23.5 µM (active).
`CC#C[C@]1(O)CC[C@H]2[C@@H]3CCC4=CC(=O)CCC4=C3[C@@H](c3ccc(N(C)C)cc3)C[C@@]21C`: the Potency is 0.418 µM (active).
With `CN1CCC(=C2c3ccccc3C=Cc3ccccc32)CC1`, the Potency was 13.2 µM (active).
Turning to `NCCc1cnc[nH]1`, the “viability (% of DMSO control)” value is 205%.
Regarding `CN(C)c1nc(N(C)C)nc(N(C)C)n1`, the “viability (% of DMSO control)” value is 133%.
As for `CS(=O)(=O)CCNCc1ccc(-c2ccc3ncnc(Nc4ccc(OCc5cccc(F)c5)c(Cl)c4)c3c2)o1`, the Potency was 1.18 µM (active).
As for `Cn1c(=O)c2c(ncn2C)n(C)c1=O`, the “viability (% of DMSO control)” value was 171%.
On to `CN1CCC(=C2c3ccccc3CC(=O)c3sccc32)CC1`, for which the Potency was 10.5 µM (active).
As to `COc1cc2nc(N3CCN(C(=O)c4ccco4)CC3)nc(N)c2cc1OC`, the Potency is 11.8 µM (active).
Take `CC(C)NCC(O)COc1ccc(CCOCC2CC2)cc1` (stereo unspecified): the “viability (% of DMSO control)” value was 118%.
In the case of `C[C@](N)(Cc1ccc(O)c(O)c1)C(=O)O`, the “viability (% of DMSO control)” value is 123%.
In the case of `CC[C@@]1(O)C(=O)OCc2c1cc1n(c2=O)Cc2cc3c(CN(C)C)c(O)ccc3nc2-1`, the Potency was 0.0526 µM (active).
As for `NC(=O)NO`, the Potency was 1.66 µM (active).
As to `CC[N+](CC)(CC)CCOc1cccc(OCC[N+](CC)(CC)CC)c1OCC[N+](CC)(CC)CC`, the “viability (% of DMSO control)” value was 87.1%.
For `O=c1[nH]cc(F)c(=O)[nH]1`, the “viability (% of DMSO control)” value was 173%.
Consider `NC12CC3CC(CC(C3)C1)C2`, for which the Potency was 8.33 µM (active).
On the same count and under the same terms, the result for `Cn1cnc2c1c(=O)[nH]c(=O)n2C` reads 14.8 µM (active).
Consider `CC(C)(Oc1ccc(C2CC2(Cl)Cl)cc1)C(=O)O` (stereo unspecified), for which the “viability (% of DMSO control)” value is 234% [at 92.2 µM].
On to `O=C(c1ccc(F)cc1)C1CCN(CCn2c(=O)[nH]c3ccccc3c2=O)CC1`, for which the “viability (% of DMSO control)” value is 157%.
For the molecule `CN1C2CCC1CC(OC(=O)C(CO)c1ccccc1)C2` (stereo unspecified), the “viability (% of DMSO control)” value was 150%.
As to `CN(C)C(=O)C(CCN1CCC(O)(c2ccc(Cl)cc2)CC1)(c1ccccc1)c1ccccc1`, the Potency is 18.7 µM (active).
On to `CC(=O)OCC(CCn1cnc2cnc(N)nc21)COC(C)=O`, for which the “viability (% of DMSO control)” value is 134%.
Turning to `O=C(Nc1ccc([N+](=O)[O-])cc1Cl)c1cc(Cl)ccc1O`, the Potency is 1.05 µM (active).
In the case of `COc1cc2c(c(OC)c1OC)-c1ccc(OC)c(=O)cc1[C@@H](NC(C)=O)CC2`, the “viability (% of DMSO control)” value is 5.04%.
`NCCCCCC(=O)O`: the “viability (% of DMSO control)” value is 151%.
Same read-out and setting: under `CCN1CCCC1CNC(=O)c1cc(S(=O)(=O)CC)c(N)cc1OC` (stereo unspecified) stands 252%; under `Clc1ccc2nsnc2c1NC1=NCCN1`, 185%.
On to `CN(Cc1cnc2nc(N)nc(N)c2n1)c1ccc(C(=O)N[C@@H](CCC(=O)O)C(=O)O)cc1`, for which the Potency is 0.166 µM (active).
For the molecule `COC(=O)Nc1nc2ccc(C(=O)c3cccs3)cc2[nH]1`, the Potency is 0.0209 µM (active).
As to `CN(C)CCCN1c2ccccc2CCc2ccc(Cl)cc21`, the Potency is 0.833 µM (active).
For the molecule `CC(C)Cc1ccc(C(C)C(=O)O)cc1` (stereo unspecified), the “viability (% of DMSO control)” value was 106% [at 23.2 µM].

Another experiment in a line: Quantitative High-Throughput drug screen in 47 multiple myeloma cell lines against the NCATS MIPE library collection: PE2_PLB cell viability assay (AID 1919869). Also: nearly all actives have a fitted effect of over 35% in size.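 As to viability (% of control): 100% = DMSO-only wells and 0% = cell-free media-only wells.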 The note with it: PE2_PLB myeloma cells viability, ATP luminescence, 48 h; series mostly up to 45.8 µM; viability (% of control): at the top concentration. In a few lines:
as §1
`CN(C)CCOC(c1ccccc1)c1ccccc1`: the Potency is 7.43 µM (active).
As for `O=C1Cc2cc(CCN3CCN(c4nsc5ccccc45)CC3)c(Cl)cc2N1`, the Potency was 18.7 µM (active).
`CCc1cccc2c3c([nH]c12)C(CC)(CC(=O)O)OCC3` (stereo unspecified): the “viability (% of control)” value is 127%.
Turning to `CN1CCN(CCCN2c3ccccc3Sc3ccc(Cl)cc32)CC1`, the Potency is 23.5 µM (active).
`CC#C[C@]1(O)CC[C@H]2[C@@H]3CCC4=CC(=O)CCC4=C3[C@@H](c3ccc(N(C)C)cc3)C[C@@]21C`: the Potency is 0.833 µM (active).
As to `CN1CCC(=C2c3ccccc3C=Cc3ccccc32)CC1`, the Potency is 23.5 µM (active).
Consider `NCCc1cnc[nH]1`, for which the “viability (% of control)” value was 126%.
As to `CN(C)c1nc(N(C)C)nc(N(C)C)n1`, the “viability (% of control)” value is 103%.
As to `CS(=O)(=O)CCNCc1ccc(-c2ccc3ncnc(Nc4ccc(OCc5cccc(F)c5)c(Cl)c4)c3c2)o1`, the Potency was 1.66 µM (active).
Consider `Cn1c(=O)c2c(ncn2C)n(C)c1=O`, for which the “viability (% of control)” value was 106%.
Turning to `CN1CCC(=C2c3ccccc3CC(=O)c3sccc32)CC1`, the Potency was 11.8 µM (active).
In the case of `COc1cc2nc(N3CCN(C(=O)c4ccco4)CC3)nc(N)c2cc1OC`, the Potency was 10.5 µM (active).
As for `CC(C)NCC(O)COc1ccc(CCOCC2CC2)cc1` (stereo unspecified), the “viability (% of control)” value was 92.5%.
On to `CC[C@@]1(O)C(=O)OCc2c1cc1n(c2=O)Cc2cc3c(CN(C)C)c(O)ccc3nc2-1`, for which the Potency is 0.662 µM (active).
As to `NC(=O)NO`, the Potency is 3.32 µM (active).
As to `CC[N+](CC)(CC)CCOc1cccc(OCC[N+](CC)(CC)CC)c1OCC[N+](CC)(CC)CC`, the “viability (% of control)” value is 85.8%.
Regarding `O=c1[nH]cc(F)c(=O)[nH]1`, the “viability (% of control)” value is 107%.
With `NC12CC3CC(CC(C3)C1)C2`, the “viability (% of control)” value was 83.6%.
`Cn1cnc2c1c(=O)[nH]c(=O)n2C`: the Potency is 9.35 µM (active).
Take `CC(C)(Oc1ccc(C2CC2(Cl)Cl)cc1)C(=O)O` (stereo unspecified): the “viability (% of control)” value is 128% [at 92.2 µM].
The same measure, in the same setting: under `O=C(c1ccc(F)cc1)C1CCN(CCn2c(=O)[nH]c3ccccc3c2=O)CC1` stands 90.5%.
The same measure, in the same setting: under `CN1C2CCC1CC(OC(=O)C(CO)c1ccccc1)C2` (stereo unspecified) stands 104%.
As to `CN(C)C(=O)C(CCN1CCC(O)(c2ccc(Cl)cc2)CC1)(c1ccccc1)c1ccccc1`, the Potency was 26.4 µM (active).
Turning to `CC(=O)OCC(CCn1cnc2cnc(N)nc21)COC(C)=O`, the “viability (% of control)” value was 109%.
With `O=C(Nc1ccc([N+](=O)[O-])cc1Cl)c1cc(Cl)ccc1O`, the Potency is 0.526 µM (active).
Turning to `COc1cc2c(c(OC)c1OC)-c1ccc(OC)c(=O)cc1[C@@H](NC(C)=O)CC2`, the “viability (% of control)” value is 8.27%.
Still for that read-out and setting: the result for `NCCCCCC(=O)O` reads 116%; that for `CCN1CCCC1CNC(=O)c1cc(S(=O)(=O)CC)c(N)cc1OC` (stereo unspecified), 131%.
For the molecule `CN(Cc1cnc2nc(N)nc(N)c2n1)c1ccc(C(=O)N[C@@H](CCC(=O)O)C(=O)O)cc1`, the Potency is 0.187 µM (active).
In the case of `COC(=O)Nc1nc2ccc(C(=O)c3cccs3)cc2[nH]1`, the Potency was 0.0235 µM (active).
For the molecule `CN(C)CCCN1c2ccccc2CCc2ccc(Cl)cc21`, the Potency is 2.64 µM (active).
In the case of `CC(C)Cc1ccc(C(C)C(=O)O)cc1` (stereo unspecified), the “viability (% of control)” value is 102% [at 23.2 µM].
